HIF act: HIF pathway transcriptional activation; U2OS HRE-luciferase reporter, luminescence; normalized: DMSO 0%, desferrioxamine 100%; activation, % at 7.5 µM (by protocol); 300,000 compounds, 0.32% hits; AID 1910;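 active = mean activation of at least 10% of the iron chelator positive control signal, with at least half of replicates also reaching 10%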
GC-B act: GC-B (human) receptor activation. HEK293-GC-B cells, CNP EC30, cGMP TR-FRET; 0% at EC30 CNP, 100% saturating CNP. activation, % at 10 µM. 370,000 compounds, 0.11% hits. AID 1920062;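 active = activation at 10 µM reaching about 35% in either raw or pattern-adjusted values, limit read from the data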
GC-A act: GC-A (human) enzyme activation; P16066; HEK293 GC-A cells, cGMP TR-FRET, EC30 ANP; 0% at EC30 ANP, 100% saturating ANP; activation, % at 10 µM; 370,000 compounds, 0.14% hits; in the data active = activation above about 40%
proKLK7 act: activators of human kallikrein-7 zymogen | purified proKLK7, EDANS-DABCYL substrate fluorescence; 100% is mature enzyme control, 0% vehicle | activation, % at 7 µM | 370,000 compounds, 0.9% hits | AID 652039;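 active = activation above the mean of all tested compounds plus 3 SD, computed per campaign excluding outliers beyond control limits, cut at about 13% in these data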
The depositor's hits bear a star; . = no result shown. The list is not random: actives were taken first. Their share in the collection is about 1.3%.

SMILES	HIF act	GC-B act	GC-A act	proKLK7 act
C=CCNC(=O)c1cc2c(=O)n3cc(C)ccc3nc2nc1NCC1CCCO1 (stereo not given)	-0.1	.	.	.
O=C(N/N=C/c1c(O)ccc2ccccc12)c1ccc(Br)o1	59.0*	-3.8	-2.5	-2.2
COc1ccccc1NC(=O)CN(C)S(=O)(=O)c1cccc2cccnc12	28.6*	2.0	-4.7	0.1
O=C(NN1CCOCC1)c1c(-c2ccccc2)sc2ccccc12	.	2.4	-1.6	0.3
Cc1nc(C(=O)Nc2cc(Cl)ccc2Cl)nn1-c1cc(OC(C)C)c(Cl)cc1Cl	-1.1	5.2	-1.0	0.0
C=CCOc1ccc(/C=C2\SC(=Nc3cccnc3)NC2=O)cc1	84.3*	-1.7	-0.8	0.3
Nc1c(C(=O)NCc2ccccc2)sc2nc(N3CCOCC3)c3c(c12)CCCC3	-0.7	36.4*	42.6*	-65.8
N#Cc1ccc(/C=C2\CC3(OC(=O)C4CCCC4)CCCN2C3)cc1 (stereo not given)	.	4.4	-2.0	-0.7
Cc1ccc(C2NC(=O)c3ccccc3N2)s1 (stereo not given)	3.7	1.9	-1.5	4.3
Cc1ccc(OCCNC(=O)CCc2nc3sc4c(c3c(=O)[nH]2)CCCC4)cc1	45.3*	8.7	-2.8	-1.3
Cn1ccc2c(-c3ccc(C(C)(C)C)cc3)cc3c(c21)C1CCC3O1 (stereo not given)	.	-0.3	0.8	-0.9
CCCC1=C(C(=O)OCC)C(/C=C/c2ccccc2)n2ncnc2N1 (stereo not given)	3.4	1.2	44.8*	.
CC(C)CNc1nnnc2c1sc1nc(N3CCOCC3)c3c(c12)CC(C)(C)SC3	-4.4	40.0*	51.8*	-1.4
Cc1ccc(NC(=O)/C(=C\c2ccc([N+](=O)[O-])cc2)NC(=O)c2ccccc2)cc1	-22.6	-0.7	-1.3	0.1
Cc1cccc(NC(=O)C2CCN(c3ncccn3)CC2)c1C	.	4.9	-0.4	0.3
O=C(/C=C/c1ccc2c(c1)OCO2)Nc1cccnc1	11.2*	-0.4	0.8	4.2
O=C(O)c1cccc2cccc(-c3c4ccc(=O)c(O)c-4oc4c(O)c(O)ccc34)c12	.	47.5*	-28.0	18.8*
CCOC(=O)c1c(NC(=O)CN2C(=O)NC3(CCCCC3)C2=O)sc(C)c1-c1ccc(C)cc1	0.5	6.8	1.5	0.3
COC(=O)c1ccc(COc2ccc3ccc(=O)oc3c2)o1	2.0	-4.3	1.4	-0.7
Cc1ccsc1C1Nc2ccccc2C(=O)N1O (stereo not given)	0.3	-0.4	1.0	0.0
CCN(CC)CCNc1cc(C)nc2c1C(=O)C(=O)C=C2N1CCCCC1	42.3*	4.9	-4.9	-0.7
O=C1OCCC1Sc1nnc(-c2ccco2)o1 (stereo not given)	-0.3	-1.6	-0.4	0.0
Fc1c(F)c(F)c(/C=N/NC(=S)Nc2cccnc2)c(F)c1F	-0.1	0.8	58.1*	-0.1
CC(/C=C1\SC(=Nc2cccnc2)NC1=O)=C\c1ccccc1	0.2	0.8	-14.0	0.2
COC(=O)C1CN(Cc2ccc(OC)cc2)CCS(=O)(=O)N1Cc1ccc(F)cc1 (stereo not given)	.	-8.4	-6.5	1.3
SMILES	HIF act	GC-B act	GC-A act	proKLK7 act
NC(=O)C1(Nc2ccc(-c3ccc(Cl)cc3)cc2)CCCC1	.	-9.3	58.1*	-0.1
CCN1c2ccccc2-c2nc3ccccc3n2C1c1ccncc1 (stereo not given)	-0.5	-14.2	-5.7	1.8
O=C(CCc1ccccc1)Nc1ccnn1C1CCN(C/C=C/c2ccccc2)CC1	434.5*	-0.5	0.2	0.5
NC(=O)C1CCCN(Cc2c(C(=O)N3CCc4ccccc4C3)nc3ccc(Cl)cn23)C1 (stereo not given)	10.7*	1.2	-1.4	0.6
O=C(Nc1ccc(C(O)(C(F)(F)F)C(F)(F)F)cc1)c1ccc(Cl)cc1	.	1.5	-0.8	.
CCOC(=O)/C(N=Nc1ccc(F)cc1)=C(/O)c1ccc([N+](=O)[O-])cc1	14.0*	-7.3	-10.1	-0.2
COc1ccc(OC)c(C2=Nn3c(nnc3-c3cc(C)[nH]n3)SC2)c1	58.3*	5.4	11.5	0.2
COc1ccc(CNc2nc(NCc3ccc(OC)c(OC)c3)n(C(=O)c3cccs3)n2)cc1OC	.	9.7	15.7	199.4*
COc1cc(C(=O)NC2CCN(C)CC2)ccc1Nc1ncc2c(n1)N(Cc1ccccc1)CCC(=O)N2C	.	37.7*	33.1	-0.6
CCCc1[nH]nc2c1C(c1ccoc1)C(C#N)=C(N)O2 (stereo not given)	198.0*	1.4	-1.6	0.0
C=CCNc1nc(-c2ccccn2)nnc1-c1ccccc1	109.6*	3.7	-1.5	-0.1
NC(=O)COc1ccc2oc(-c3ccccc3)cc(=O)c2c1	1.4	-2.8	-2.1	11.0
COc1cccc(CNc2ncnc3ccc(-c4c(C)noc4C)cc23)c1	.	56.1*	51.0*	0.8

High-throughput results as filed in PubChem.
